Only some compounds are listed: those with a hit (about 21% of all), similar ones and a draw of the others.
NS1 function inh = blocks influenza NS1 protein function | AID 2326 | Potency, µM (doses to about 46.1 µM), inactives show at the highest dose activity, positive = more growth | 270,000 compounds, 0.4% hits; calls by dose curve; further: potency means the concentration at half of the fitted maximal effect; actives are rising curves; nearly all actives have a fitted effect of over 50% in size
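S. cerevisiae expressing influenza A NS1, grown in glucose, washed, then diluted 1:100 into pH 6.0 -URA galactose medium with 23 nl compound. Growth recovery read as OD600; NS1-free strain serves as control.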
Shiga inhibitor = blocks Shiga toxin action in Vero cells; Vero cells, Shiga toxin protein synthesis inhibition reporter; inhibition, % at 38.7 µM; 290,000 compounds, 9.2% hits; in the data active means inhibition mostly above about 28%, no sharp cut-off; inactive means mostly below about 43%; further: 0% is about no effect
Pf growth 96h = inhibits malaria parasite growth, 96 h; Potency, µM (series often up to 28.7 µM), for the others: at the highest dose activity change, negative = inhibition, usual class: inhibitors; AID 504834; P. falciparum luciferase reporter growth, 96 h; 320,000 compounds, 6.9% hits; further: potency means the concentration at half of the fitted maximal effect; on the % scale 0 is the no-effect control and ±100 the full control effect
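Luminescence readout: decreased luciferase signal marks inhibited growth of reporter-expressing P. falciparum in infected red cells (2% hematocrit, 0.05% parasitemia final), exposed to compound two generations (96 h, 37 C, 5% CO2).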
Pf growth 48h = P. falciparum growth inhibition at 48 hours (one generation); Potency, µM (series often up to 28.7 µM), for inactives: at the top dose activity change, negative = inhibition, most hits filed as inhibitors; 310,000 compounds, 5.9% hits; P. falciparum luciferase growth in erythrocytes, 48 h; AID 504832; further: potency means the concentration at half of the fitted maximal effect; on the % scale 0 is the no-effect control and ±100 the full control effect
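First compound was added to culture medium, then infected red cells at 0.1% parasitemia and 2% hematocrit (final). After incubation at 37 C under 5% CO2, luciferase detection reagent was dispensed and light output recorded.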
CHX counter = counter-screen hit for Shiga toxin inhibitors, cycloheximide. cell reporter, cycloheximide protein synthesis inhibition counterscreen. max response, %. 300,000 compounds, 12% hits; in the data active means max response mostly above about 13%, no sharp cut-off; inactive means mostly below about 14%; further: read at 38.3 µM for the half of the compounds with a filed dose; 0% is about no effect
Giardia FBPA inh = Giardia lamblia aldolase inhibition | A8B2U2 | purified Giardia FBPA | Potency, µM (highest dose often 59.6 µM), inactives show at the top dose activity, negative = inhibition, hits mostly inhibitors | 290,000 compounds, 0.71% hits; further: potency means the concentration at half of the fitted maximal effect; on the % scale 0 is the no-effect control and ±100 the full control effect; nearly all actives have a fitted effect of over 55% in size
Target sequence (A8B2U2 whole entry, looked up): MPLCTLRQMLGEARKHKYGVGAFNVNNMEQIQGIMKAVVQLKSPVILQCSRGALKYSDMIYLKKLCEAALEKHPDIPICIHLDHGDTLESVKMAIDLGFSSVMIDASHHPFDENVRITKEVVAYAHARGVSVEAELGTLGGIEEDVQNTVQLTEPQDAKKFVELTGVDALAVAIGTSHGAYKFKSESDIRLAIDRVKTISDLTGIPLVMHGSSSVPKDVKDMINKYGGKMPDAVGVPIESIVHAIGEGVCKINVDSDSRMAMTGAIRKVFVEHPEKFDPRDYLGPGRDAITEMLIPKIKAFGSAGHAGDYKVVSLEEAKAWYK
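40 nM FBPA preincubated 10 min at RT with compound (up to 57.5 uM final), then substrate plus GAPDH/TPI/NAD/arsenate coupling and diaphorase/resazurin added. Fluorescence read after 20 min at RT, 525/598 nm.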
* hit, by the source's call; i = inactive; ? = inconclusive; / = no result given. Unless noted, the call rests on the fitted dose curve; in most records, active means well fitted curve in the direction sought with a large enough effect; inconclusive means small, poorly fitted or top-dose-only effect, or another doubt; inactive means no such curve, though single readings can be large; an effect the other way counts as inactive or inconclusive.

SMILES | NS1 function inh | Shiga inhibitor | Pf growth 96h | Pf growth 48h | CHX counter | Giardia FBPA inh
O=C(NCCCc1ccccc1)c1ccccc1O | -249% | 60* | -21% | / | 54* | -5%
Cc1ccc(S(=O)(=O)N2CCC(=O)N(C(COCc3ccc(C(F)(F)F)cc3)Cc3ccccc3)CC2)cc1 (centres undefined) | ? | -14 | 7.4µM* | ? | 6 | -8%
OCC[C@H]1C[C@H](O)[C@@H](O)[C@]2(OCCc3ccccc32)O1 | / | / | 69% | 1% | / | /
CCOC(=O)C1=C(C)N(C)C(=S)NC1c1ccccc1Cl (centres undefined) | -10% | -9 | ? | 0% | 2 | 0%
O=C(Cc1ccc(Br)cc1)Nc1ccc(S(=O)(=O)Nc2ncccn2)cc1 | -8% | -2 | -3% | 11% | -2 | -19%
CCc1ccc(CN(C)C(=O)CCc2nnc(Cc3cccc(C)c3)o2)nc1 | -2% | 23 | ? | ? | 2 | 4%
COc1cc2c3cc1Oc1c(OC)c(OC)cc4c1[C@@H](Cc1ccc(O)c(c1)Oc1ccc(cc1)C[C@@H]3N(C)CC2)CN(C)C4 | 10% | / | / | / | / | /
Cc1ccc(N=Cc2ccc(N(C)C)cc2)cc1 | -81% | -12 | 15% | 60% | 7 | -16%
O=C(Cc1cccc(NC(=O)C2CCN(C(=O)CCc3ccccc3)CC2)c1)Nc1cccc(C(=O)N2CCCC2)c1 | / | / | ? | 12µM* | / | /
COc1ccc(-c2nnc(-c3cccs3)o2)cc1OC | -31% | 92* | 34% | 113% | 51* | -2%
Cc1cc(C)c2c(c1)NC(=O)C2(O)CC(=O)c1cccs1 (centres undefined) | -2% | -3 | / | 19% | 12 | 6%
COc1cc2c(C#N)c(N3CCN(c4ccccc4OC)CC3)nc(N)c2c(N)n1 | -42% | 17 | 8.3µM* | 2.1µM* | 25 | ?
CCCCOc1ccc(CN(C)c2ncnc(N)n2)cc1 | -9% | 33* | -22% | 9% | 15* | -3%
COc1ccc(NC(=O)c2onc(C)c2Cl)cc1OC | -7% | 49* | 16% | / | 51* | 6%
CC(C)CN1C(=O)c2ccc(NC(=O)c3ccco3)cc2C1=O | -35% | 61* | ? | -8% | 49* | 0%
COc1ccc(Cl)cc1-c1nc(SCC(=O)NCC2CCCO2)n[nH]1 (centres undefined) | / | / | -42% | -24% | / | /
COc1cc(OC)cc(C(=O)NCC(=O)OCc2nc3ccccc3s2)c1 | -6% | 113* | 290% | i | 36* | -1%
Cc1cccc(C(=O)NCC(=O)N2CCOCC2)c1 | 10% | 8 | 14% | -10% | 23* | -5%
O=c1cc(CN2CCN(c3ccccc3F)CC2)c2cc(O)c(-c3ccccc3)cc2o1 | 13% | 18 | 2.3µM* | 2.6µM* | -2 | -3%
Cc1cccc(-c2cnn(-c3cccc([N+](=O)[O-])c3)c2N)c1 | -2% | 36 | 96% | 40% | 22* | -2%
CCOC(=O)C1(Cc2cccc(Cl)c2)CCCN(C(=O)c2ccc(COC)s2)C1 (centres undefined) | -18% | 23 | -23% | ? | 20* | /
O=C(NCCCSc1ccccc1)c1cc(Cl)ccc1O | 13% | -21 | 12µM* | ? | -5 | /
NC(=O)c1ccc(SCC(=O)OCC(=O)NCc2ccco2)c([N+](=O)[O-])c1 | / | / | 25% | 46% | / | /
O=C(Nc1ccccc1)OCCOc1ccccc1 | -15% | 61* | / | / | 32* | -1%
CCOC(=O)c1ccc(-c2ccc3[nH]c4ccccc4c(=O)c3c2)cc1F | 21% | -9 | 5.2µM* | ? | 0 | 6%
SMILES | NS1 function inh | Shiga inhibitor | Pf growth 96h | Pf growth 48h | CHX counter | Giardia FBPA inh
Cc1cc(CC(C)CC(C)(C)C)n(O)c(=O)c1 (centres undefined) | / | / | 3µM* | 4.8µM* | / | /
O=C(O)c1nn(Cc2ncc(-c3cccc(Cl)c3)o2)c(=O)c2ccccc12 | -1% | 0 | 9% | 5% | 8 | -13%
CCOC(=O)CN(C(=O)CN1CCC(n2nnc3cc(C)ccc32)CC1)c1ccccc1 | -7% | -7 | 5.2µM* | / | -4 | -1%
COc1cc(C2C3=C(CC(C)(C)CC3=O)OC(N)=C2[N+](=O)[O-])ccc1O (centres undefined) | -2% | -15 | ? | 4% | -3 | -10%
COc1cccc(/C=C2\CCCCC2=O)c1 | -4% | 38 | -2% | -7% | 16* | -1%
CC1CCN(c2nc(N(C)c3ccccc3)nc(N)c2[N+](=O)[O-])CC1 | -3% | 27 | 2% | ? | 11* | 1%
Cc1ccc(NC(=O)CSc2nnc3ccc(-c4ccncc4)nn23)cc1 | / | / | 80% | 22% | / | /
O=c1c(Cl)c(O)c2cccc3c4ccccc4n1c23 | -30% | -11 | 51% | -19% | -1 | 1%
Fc1ccc(COc2ccc(C(=S)N3CCCC3)cc2)cc1 | -19% | 59* | ? | 37% | 53* | 7%
O=C(NC(=O)c1ccc(F)cc1F)Nc1ccc(Cl)cc1 | -5% | 21 | 165% | 5.2µM* | 8 | 1%
Cc1cc(=O)n2[nH]c(-c3ccc(Cl)cc3)cc2n1 | 1% | 82* | ? | ? | 36* | 2%
CCOc1ccc(S(=O)(=O)N2CCCC(C(=O)NCC3CCCO3)C2)cc1Cl (centres undefined) | / | / | ? | 9% | / | /
Cc1ccc2c(c1)COc1c3ccc(C(=O)N4CCOCC4)cc3nn1-2 | -6% | 96* | 97% | 101% | 55* | 6%
Oc1ccccc1CNCCCN1CCOCC1 | 0% | / | ? | -23% | -1 | -26%
O=c1c2c3c(sc2n(CCN2CCCCC2)c(=O)n1Cc1ccco1)CCCCC3 | 4% | -5 | 2.6µM* | / | 8 | 8%
CCOP(=O)(OCC)C(Nc1ccccc1)c1cc(OC)ccc1OC (centres undefined) | 1% | -2 | 43% | -10% | -3 | -2%
Cc1cc(C)cc(OCC(=O)OC(C)C(=O)Nc2c(C)n(C)n(-c3ccccc3)c2=O)c1 (centres undefined) | / | / | 1% | 16% | / | /
O=C(N/N=C/c1cccc([N+](=O)[O-])c1)c1cccc(Br)c1 | / | 24 | 1% | 40% | 22* | 4%
Cc1ccccc1C(=O)NC1CC2CCCC(C1)N2C(=O)Nc1ccccc1 (centres undefined) | -7% | -4 | 41% | 3% | 0 | 3%
COc1ccc(OCCCn2ccnc2)cc1 | 3% | 31 | -21% | -5% | 4 | ?
Cc1cc(N2CCCC2)ccc1NC(=O)COc1ccccc1 | / | / | ? | 15µM* | / | /
Cc1onc(C(=O)NC2CCCCC2)c1[N+](=O)[O-] | -1% | 30 | ? | 5% | 2 | /
O=c1sc2ccccc2n1COc1ccc(Cl)cc1 | -2% | 72 | 21% | / | 35* | 3%
COC(=O)c1c(C)n(-c2ccc(OC)cc2)c2ccc(O)cc12 | -2% | -27 | 20% | 12µM* | -3 | -22%
CNc1nc2cccnc2s1 | 3% | 27 | 31% | 29% | 8 | 0%
COc1ccc2nc(NC(=O)c3ccco3)sc2c1 | -34% | 60* | -10% | 7% | 20* | 1%
CN(CC(=O)Nc1ccc(Cl)c(C(F)(F)F)c1)C(=O)C1CSC2(C)CCC(=O)N12 (centres undefined) | / | / | 0% | ? | / | /

Assay outcomes: PubChem, National Center for Advancing Translational Sciences (NCATS)
